ST2 IL33 inh: inhibitors of human ST2 (IL1RL1) binding to IL-33; inhibition, % for hits at 17 µM; AlphaLISA ST2-Fc/biotin-IL-33 interaction, 1 h; 2.3% of 78,000 active; Q01638; in the data active means inhibition above about 30%
Target sequence (Q01638 whole entry, looked up): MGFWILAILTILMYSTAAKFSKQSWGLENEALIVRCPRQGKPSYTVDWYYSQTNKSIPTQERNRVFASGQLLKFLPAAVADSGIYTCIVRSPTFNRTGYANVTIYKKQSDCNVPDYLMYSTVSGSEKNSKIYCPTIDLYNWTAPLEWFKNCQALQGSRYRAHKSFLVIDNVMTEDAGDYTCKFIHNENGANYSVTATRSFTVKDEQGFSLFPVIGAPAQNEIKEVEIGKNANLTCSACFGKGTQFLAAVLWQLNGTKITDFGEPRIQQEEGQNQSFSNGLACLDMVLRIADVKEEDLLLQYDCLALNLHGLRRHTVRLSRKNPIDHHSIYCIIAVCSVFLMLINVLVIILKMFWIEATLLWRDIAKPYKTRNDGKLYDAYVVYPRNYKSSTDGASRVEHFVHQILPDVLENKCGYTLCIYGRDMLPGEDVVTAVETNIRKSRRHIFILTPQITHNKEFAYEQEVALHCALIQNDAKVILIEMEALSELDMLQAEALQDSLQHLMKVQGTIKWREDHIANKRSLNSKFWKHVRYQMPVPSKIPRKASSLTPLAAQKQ
Of the large screens only hits and unclear results are named; the others gave an inactive call. Only a selection was taken, and hits are over-represented in it overall.

CC(=O)NS(=O)(=O)c1ccc(NC(=O)CC(C)C)cc1	none
O=C1CN=C2c3ccccc3N=C(SCc3ccc(Cl)cc3)N12	none
N#CC1=C(N)Oc2n[nH]c(-c3ccccc3)c2C1c1ccc([N+](=O)[O-])cc1Cl (centres undefined)	none
O=C(CCc1nnc(-c2ccsc2)o1)N1CCCC(OCc2ccccn2)C1 (centres undefined)	none
Cc1ccc2ncnc(Nc3ccccc3Cl)c2c1	none
O[C@]12CCCC[C@H]1CN(Cc1cccc3c1OCO3)CC2	none
CCCN(CCC)c1ncnc2ccc(Br)cc12	none
COc1nc(N(C)C)nc(N(C)C)n1	none
OCC1CCCN(Cc2ccc3c(c2)Cc2ccccc2-3)C1 (centres undefined)	ST2 IL33 inh 98%
c1ccc2c(c1)nc(N1CCCC1)n2CCN1CCCCC1	none
Cc1ccc(F)c(-c2ncccc2NC(=O)C(C)C)c1	none
Cc1cc(C(=O)NCCSc2ncn[nH]2)c(NC(=O)C(C)(C)C)s1	none
O=C(CS(=O)(=O)c1cccc2nsnc12)Nc1ccccc1Br	none
CCCSc1nnc2c(n1)OC(c1ccccc1OC)N(C(C)=O)c1ccccc1-2 (centres undefined)	none
CC(=O)c1ccc(NC(=O)CN2CCCCC2)cc1	none
Cc1ccc(C(=O)NCc2cccnc2)cc1[N+](=O)[O-]	none
CC(C)(C)c1ccc(-c2cc(C[C@H]3CNCC[C@H]3CC(=O)NCc3ccc(F)cc3)no2)cc1	none
c1cc(Nc2cccc3nccnc23)c2nccnc2c1	ST2 IL33 inh 40%
COc1ccc(NC2=C(N(C)C)C(=O)c3ccccc3C2=O)cc1	ST2 IL33 inh 44%
CC1=C(C(=O)Nc2ccccn2)C(c2cccc([N+](=O)[O-])c2)C2=C(CCCC2=O)N1 (centres undefined)	none
CC(NC(=O)c1ccc(Cl)cc1)c1ccccc1 (centres undefined)	none
O=C(NCCO)c1cc2n(n1)CCCN(C(=O)Cc1ccc(F)c(F)c1)C2	none
O=C(Nc1ccc(F)cc1F)c1cc(-c2cccs2)on1	none
O=C(Nc1cccc(C(F)(F)F)c1)N[C@H]1CO[C@H]2[C@@H]1OC[C@H]2OC(=O)Nc1ccc(Oc2ccccc2)cc1	ST2 IL33 inh 31%
COC(=O)[C@H]1C[C@@H](O)CCN1C(=O)c1cc(-c2ccccc2)on1	none
CSc1ccccc1NC(=O)c1cc2nc(-c3ccco3)cc(C(F)(F)Cl)n2n1	none
COc1ccc(C2C(C#N)=C(N)Oc3cc(C)oc(=O)c32)cc1OCc1ccccc1 (centres undefined)	ST2 IL33 inh 32.0%
CCN(CC)CCCNC(=O)C1c2ccccc2C(=O)N2CCc3ccccc3C12 (centres undefined)	none
COc1ccc(CNc2ccccc2[N+](=O)[O-])cc1	ST2 IL33 inh 38%
CCOC(=O)c1c(C)oc2ccc(NS(=O)(=O)c3c(C)cc(C)cc3C)cc12	none
O=C(CN1C(=O)/C(=C/c2ccccc2F)Sc2ccccc21)NCc1ccco1	none
Oc1oc(-c2ccccc2F)nc1C=Nc1ccc(Cl)cn1	ST2 IL33 inh 32%
CC(C)c1nc(CCN(C)C(=O)c2cnn3ccn(C)c23)no1	none
CCN1CCN(Cc2nc3c(c(=O)[nH]c(=O)n3C)n2CCc2ccccc2)CC1	none
O=C(NCCSc1ccccn1)c1ccc([N+](=O)[O-])cc1	none
CN1C[C@@H](NC(=O)c2ccc(F)cc2)C[C@H]1c1nc(-c2ccccc2)no1	none
CCN(C(=O)CS(=O)(=O)c1cccc2nsnc12)c1ccc(C)c(C)c1	none
O=C(O)c1ccc2c(c1)C(=O)/C(=C\c1ccco1)C2=O	ST2 IL33 inh 71.0%
O=C(C1CCN(S(=O)(=O)c2ccccc2)CC1)N1CCCC(C(F)(F)F)C1 (centres undefined)	none
CN(CCc1ccccc1)C(=O)c1nc2sccn2c1CN1CC[C@@H](O)C1	none
Cc1nn(-c2ccccc2)c2c1C(c1cccnc1)C(C#N)=C(N)O2 (centres undefined)	none
O=C(NC1CCCCCCC1)c1cc(=O)[nH]c2ccc(S(=O)(=O)N3CCCCC3)cc12	none
Cc1c(C(=O)O)cccc1-c1ccc(/C=C/[N+](=O)[O-])o1	ST2 IL33 inh 61%
Clc1cccc2ccc(CN3CCCC(OCc4ccccn4)C3)nc12 (centres undefined)	none
COc1ccc(C2C(C#N)=C(N)Oc3n[nH]c(C)c32)cc1OCc1ccccc1 (centres undefined)	none
O=C(Nc1ccccc1)C1[C@H](C(=O)O)[C@H]2C=C[C@@H]1C21CC1 (some centres undefined)	none
Cc1cccc(C2=N/C(=C\c3c(F)cccc3Cl)C(=O)O2)c1	none
O=C(CN1C(=O)/C(=C\c2cccc(Cl)c2)Sc2ccccc21)NCCN1CCOCC1	ST2 IL33 inh 36%
CCn1cc(C(=O)NC2CCCCC2C)c(=O)c2cc(S(=O)(=O)N3CCC(C)CC3)ccc21 (centres undefined)	none
C[C@@H]1O[C@@H](OC[C@H]2O[C@@H](Oc3c(-c4ccc(O[C@@H]5O[C@H](CO)[C@@H](O)[C@H](O)[C@H]5O)cc4)oc4cc(O)cc(O)c4c3=O)[C@H](O)[C@@H](O)[C@@H]2O)[C@H](O)[C@H](O)[C@H]1O	none
Cc1ccc(-c2cc(C(=O)O)c3cc4c(C(=O)O)cc(-c5ccc(C)o5)nc4cc3n2)o1	ST2 IL33 inh 91%
NC(=O)c1ccccc1NC(=O)c1cccc(C(=O)Nc2ccccc2C(N)=O)c1	ST2 IL33 inh 30%
N#CSCc1ccc([N+](=O)[O-])cc1	none
CC(=O)N1CCC(C(=O)NCc2nc3cc(C(C)(C)C)ccc3o2)CC1	none
O=S(=O)(Cc1noc([C@@H]2C[C@@H](O)CN2CC2CC2)n1)c1ccc(F)cc1	none
COc1ccc(N(N)Cc2ccccc2)cc1	ST2 IL33 inh 50%
O=C(Nc1cccc2nsnc12)c1ccc(-c2ccc(Br)cc2)o1	ST2 IL33 inh 31.0%
CC(Sc1nnnn1-c1ccccc1)C(=O)Nc1nccs1 (centres undefined)	none
COc1ccccc1C(=O)N1CCN(C/C=C/c2ccccc2)CC1	none
CCO/C=C1\c2cc([N+](=O)[O-])ccc2-c2c1cc([N+](=O)[O-])cc2[N+](=O)[O-]	ST2 IL33 inh 54.0%
Cc1cccc(S(=O)(=O)N2CCSC2c2ccc(Br)cc2)c1 (centres undefined)	none
COc1ccc(C(=O)Nc2ccc(Cl)c(-c3nc4ncccc4o3)c2)cc1OC	none
Cc1cc(Cl)ccc1OC(C)C(=O)Nc1c(Cl)cccc1Cl (centres undefined)	none
COc1ccccc1/C=C1\N=C(c2cccc(I)c2)OC1=O	none
CCOC(=O)Oc1c(Cl)cc2oc(=O)sc2c1Br	ST2 IL33 inh 32%
COc1ccc(/C=C2\SC(N3CCCCC3)=NC2=O)cc1OC	none
Cc1ccc(C)c(OCC(=O)Nc2ccc(Br)cc2F)c1	none
CS(=O)(=O)NC1CCCCCCC1	none
Cc1ccc(S(=O)(=O)Cc2noc([C@@H]3C[C@@H](O)CN3Cc3c[nH]c4ccccc34)n2)cc1	none
CCc1nc(NC)nc(OC)n1	ST2 IL33 inh 68%
COc1cc(NC(=O)c2ccc(Cl)cc2Cl)c(OC)cc1Cl	none
COc1ccc(Br)cc1C1C(C#N)=C(N)OC2=C1C(=O)CC(C)C2 (centres undefined)	none
COc1ccc(C(=O)Nc2ccc(N3CCCC3)cc2)cc1OC	ST2 IL33 inh 35%
CSC1=N/C(=C\c2ccc(C(=O)O)cc2)C(=O)S1	none
COc1ccccc1/C=C/C1=NC(=C\c2ccccc2Cl)/C(=O)O1	none
O=S(=O)(NCc1nc2cccnc2n1Cc1ccc(F)cc1)c1cccc(Cl)c1	none
CCCCOc1ccc(C(=O)Nc2cc(N3CCCS3(=O)=O)ccc2C)cc1	none
O=C(CSc1nncc2ccccc12)Nc1ccc2c(c1)OCO2	none
O=C(Cc1c(C(=O)O)[nH]c2ccc(Cl)cc12)Nc1ccccc1F	none
COc1ccccc1NC(=O)c1ccc(OC)c(OC)c1	none
NC(=O)c1ccnc(-c2ccc(F)cc2Cl)c1	none
Cc1ccccc1C1=N/C(=C\c2ccccc2)C(=O)O1	ST2 IL33 inh 33%
Cc1ccc(CN2CCCN(S(=O)(=O)c3ccc(Br)s3)CC2)cc1	ST2 IL33 inh 35%
Cc1nc2nc(SCC(=O)NC3CCCCC3)nn2c(C)c1Cc1ccccc1	none
COc1cc(C2Nc3ccc(Br)cc3-c3nnc(SC)nc3O2)cc(OC)c1O (centres undefined)	none
COc1ccc(N2C(=O)CC(NCCc3ccc(O)c(O)c3)C2=O)cc1 (centres undefined)	none
Cc1cccc(C2=N/C(=C\c3sccc3C)C(=O)O2)c1	ST2 IL33 inh 37%
CCC(C)NC(=O)c1cc2c(=O)n3ccccc3nc2n1C (centres undefined)	none
Cc1cc(C(=O)O)c2ccccc2n1	none
Cc1c(N=Cc2ccccc2)cc([N+](=O)[O-])cc1[N+](=O)[O-]	none

High-throughput results from PubChem BioAssay.
